Reference: PubChem BioAssay AID2283105 (EPA ToxCast)
Active and inactive are the calls of the source. Rule for the calls: active = hit-call score of the fitted dose curve at least 0.9, where 1 is the maximum; inactive = score below 0.9.

target: human CYP2E1, CYP2E1 (gene 1571) (UniProt P05181); assay: NVS_ADME_hCYP2E1: NovaScreen (NVS) CYP450-related Enzyme Activity (ADME) Assay for human CYP2E1
Method: NVS_ADME_hCYP2E1 is a biochemical, single-readout assay that uses extracted gene-proteins in a cell-free assay. Measurements were taken 0.5 hour after chemical dosing in a 96-well plate.NVS_ADME_hCYP2E1 is one of one assay component(s) measured or calculated from the NVS_ADME_hCYP2E1 assay. It is designed to make measurements of enzyme activity, a form of enzyme reporter, as detected with fluorescence intensity signals by Fluorescence technology.Data from the assay component NVS_ADME_hCYP2E1 was analyzed into 1 assay endpoint. This assay endpoint, NVS_ADME_hCYP2E1, was analyzed in the positive analysis fitting direction relative to Acetonitrile as the negative control and baseline of activity. Using a type of enzyme reporter, loss-of-signal activity can be used to understand changes in the enzymatic activity as they relate to the gene CYP2E1. Furthermore, this assay endpoint can be referred to as a primary readout, because this assay has produced multiple assay endpoints where this one serves a enzymatic activity function. To generalize the intended target to other relatable targets, this assay endpoint is annotated to the cyp intended target family, where the subfamily is xenobiotic metabolism.
Binding assays used specific radioligands (tritiated, iodinated) with non-radioactive competitive displacement ligands in agonist or antagonist protocols (as indicated) and various reference compounds and inhibitors to titrate specific binding to receptors and transporters. Most enzyme assays (CYPs, kinases, phosphatases, proteases, HDACs) used recombinant protein and specific substrates (fluorescence mostly, some colorimetric and radioactive) and inhibitors, followed by a biochemical separation of substrate and product. All assays for the biochemical HTS were initially run in duplicate at a single concentration (10 uM for CYP450 assays and 25 uM for all others). Assay-chemical combinations meeting a pre-defined threshold (e.g., 30% inhibition and other criteria defined below) were then run in singleton concentration-response format with maximum concentration of 20 uM for CYPs and 50 uM for all others. Each assay was run with positive and negative controls, and concurrent controls on every plate. The follow-up (secondary) screen tested active chemical-pairs in concentration series, as well as a few additional assays not tested in the primary screen, some selected negative inactives, and several cases re-run in the concentration series for confirmatory purposes.

human CYP2E1, CYP2E1 (gene 1571), sequence (P05181 whole entry, looked up): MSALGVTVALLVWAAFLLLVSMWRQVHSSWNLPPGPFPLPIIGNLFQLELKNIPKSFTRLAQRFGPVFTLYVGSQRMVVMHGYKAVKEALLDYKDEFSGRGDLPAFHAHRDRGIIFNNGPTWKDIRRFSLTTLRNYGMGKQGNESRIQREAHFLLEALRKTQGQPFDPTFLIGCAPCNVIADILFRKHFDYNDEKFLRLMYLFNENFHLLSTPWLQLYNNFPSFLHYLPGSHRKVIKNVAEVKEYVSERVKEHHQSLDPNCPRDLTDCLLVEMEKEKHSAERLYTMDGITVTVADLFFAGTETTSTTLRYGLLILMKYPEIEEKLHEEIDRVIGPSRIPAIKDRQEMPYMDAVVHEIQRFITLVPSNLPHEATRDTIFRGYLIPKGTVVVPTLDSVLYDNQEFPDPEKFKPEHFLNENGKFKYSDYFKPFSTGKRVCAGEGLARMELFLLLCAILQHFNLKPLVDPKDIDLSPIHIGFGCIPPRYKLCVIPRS

**Q.** Which outcome does the source give for `N#CSCSC#N` here?
**A.** inactive

**Q.** How did the AC50 turn out when `CC[C@H](C)[C@H]1O[C@]2(C=C[C@@H]1C)C[C@@H]1C[C@@H](C/C=C(\C)[C@@H](O[C@H]3C[C@H](OC)[C@@H](O[C@H]4C[C@H](OC)[C@@H](NC)[C@H](C)O4)[C@H](C)O3)[C@@H](C)/C=C/C=C3\CO[C@@H]4[C@H](O)C(C)=C[C@@H](C(=O)O1)[C@]34O)O2` was run?
**A.** 551 nM (active)

**Q.** Which AC50 does the source give for `COP(=S)(OC)Oc1ccc([N+](=O)[O-])c(C)c1` here?
**A.** 319 nM (active)

**Q.** How did the outcome turn out when `COP(=S)(OC)SCn1nnc2ccccc2c1=O` was run?
**A.** inactive

**Q.** How did the outcome turn out when `COP(=S)(OC)Oc1ccc([N+](=O)[O-])cc1` was run?
**A.** inactive

**Q.** With `CCCN(CCOc1c(Cl)cc(Cl)cc1Cl)C(=O)n1ccnc1` as the compound, how does the AC50 read?
**A.** 486 nM (active)

**Q.** How did the AC50 turn out when `CCC(=NOC/C=C/Cl)C1=C(O)CC(C2CCOCC2)CC1=O` (configuration not stated) was run?
**A.** 3500 nM (active)

**Q.** Which outcome does the source give for `FC(F)C(F)(F)OCC(Cn1cncn1)c1ccc(Cl)cc1Cl` (configuration not stated) here?
**A.** inactive

**Q.** For `COc1nn(CSP(=S)(OC)OC)c(=O)s1`, which outcome is on record?
**A.** inactive

**Q.** With `CC(C)(C)C(O)C(Oc1ccc(Cl)cc1)n1cncn1` (configuration not stated) as the compound, how does the AC50 read?
**A.** 604 nM (active)

**Q.** `N#Cc1c[nH]cc1-c1cccc2c1OC(F)(F)O2` was tested. Which outcome did it give?
**A.** inactive

**Q.** How did the outcome turn out when `CC(C)NC(=O)N1CC(=O)N(c2cc(Cl)cc(Cl)c2)C1=O` was run?
**A.** inactive
